The results in this text go back to PubChem BioAssay (NCATS).

The target of experiment [1] is Flap endonuclease 1 (Homo sapiens) (UniProt P39748). The experiment in a line: qHTS Validation Assay for the Inhibitors of Human Flap endonuclease 1 (FEN1) (AID 488816). Note: % is set by controls: 0 for no effect and ±100 for the full control effect. Particulars: FEN1 nuclease activity, fluorogenic DNA substrate; series mostly up to 57.1 µM. Put shortly:
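Steps: add FEN1 (10 nM reagent) or buffer only; pin compounds; hold 15 min at room temperature; start with substrate, 50 nM final; read at 0 and 15 min; correct, normalize and fit a four-parameter Hill curve.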

Experiment [2] deals with M-phase phosphoprotein 8 (Homo sapiens) (UniProt Q99549). The experiment in a line: qHTS Validation Assay for Inhibitors for MPP8 Chromodomain Interactions with Methylated Histone Tails (AID 488949). Note: nearly all actives have a fitted effect of over 55% in size. Note: potency is the fitted concentration of half-maximal effect. As to conditions: AlphaScreen MPP8 binding to H3K9me3 peptide; series mostly up to 57.1 µM. In short, it runs like this: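 50 nM MPP8 + 50 nM b-H3K9me3 peptide, PBS pH 7.4/0.01% Tween-20, 30 min RT; + cpd 30 min RT; + AlphaScreen donor/Ni-chelate acceptor beads 10 ug/mL final, 30 min dark; luminescence read.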

For experiment [3], the target named is Methanococcus maripaludis chaperonin (MmCpn) (UniProt Q6LX38). The experiment in a line: High-Throughput Screening for Modulators of Cytosolic Chaperonin Activity: MmCpn Primary Screen (AID 488978).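 Note: 50 nM MmCpn enzyme hydrolysing 30 µM ATP at 37 °C; 0% is about no effect.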 As to conditions: Purified MmCpn ATPase activity, ADP HTRF detection, 10 min; series mostly up to 76.9 µM. Put shortly:
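Steps: chaperonin 50 nM final; add compound, 5 min RT; start with ATP, 30 uM final; hold 10 min at 37C; add ADP Transcreener HTRF reagent, 5 min; read ex 320, em 590 and 665 nm.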

Experiment [4] has as its target Transient receptor potential cation channel subfamily V member 1 (Homo sapiens) (UniProt Q8NER1). Briefly: HTS Assay for Compounds that Act as Enhancers of the Vanilloid Receptor 1 (AID 488979). Note: 0% is about no effect. As to conditions: TRPV1-expressing cells, enhancer of channel activity, stimulated with capsaicin at EC20; series mostly up to 41.7 µM. In short, it runs like this: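 TRPV1-expressing cells loaded with Fluo-8 calcium dye; compounds added and calcium influx read kinetically for 3 min (agonist phase), then capsaicin at EC20 added and read 2 min more for enhancement. Fluorescence ex 480/em 520 nm.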

The target of experiment [5] is Thyrotropin receptor (Homo sapiens) (UniProt P16473). The experiment in a line: qHTS Assay for Antagonists of the Thyroid Stimulating Hormone Receptor (AID 488980). Note: 0% is about no effect. Particulars: TSHR-expressing cells, cAMP antagonist read-out; series mostly up to 57.5 µM. In short, it runs like this: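 Readout is cAMP by HTRF competition between cellular cAMP and cAMP-d2 for a cryptate-labelled antibody. Antagonism was assessed in TSHR-transfected HEK293 cells stimulated with 4 nM TSH (EC80, final) in the presence of RO 20-1724.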

Experiment [6] deals with D(1A) dopamine receptor (Homo sapiens) (UniProt P21728). The experiment in a line: HTS Assay for Allosteric Agonists of the Human D1 Dopamine Receptor: Primary Screen for Agonists (AID 488981). Note: 0% is about no effect. Particulars: Inducible HEK293 T-REx D1 cells, calcium-flux fluorescence, 180 s kinetic; series mostly up to 41.8 µM. In short, it runs like this:
(§1)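 Tetracycline-induced HEK293 T-REx cells force-coupled to calcium signalling were incubated overnight at 30 C and dye-loaded at room temperature. Calcium flux over 180 s after compound addition flagged agonists; a further 180 s read after EC20 dopamine flagged potentiators.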

The target is the same in experiment [7]. Briefly: HTS Assay for Allosteric Agonists of the Human D1 Dopamine Receptor: Primary Screen for Potentiators (AID 488982). Note: 0% is about no effect. As to conditions: HEK293 T-REx D1 inducible cells, calcium flux, kinetic fluorescence; series mostly up to 8.37 µM. In short, it runs like this: as §1
Experiment [8] has the same target. The experiment in a line: HTS Assay for Allosteric Agonists of the Human D1 Dopamine Receptor: Primary Screen for Antagonists (AID 488983).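 Note: calcium flux response to an EC80 dopamine challenge measured with no-wash dye; nearly all actives have a fitted effect of over 65% in size.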 Note: potency is the fitted concentration of half-maximal effect. As to conditions: D1 receptor cell assay, antagonist mode, qHTS titration; series mostly up to 41.8 µM. Put shortly: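 Calcium-flux read-out in inducible HEK293 T-REx cells expressing D1, dye-loaded 30–90 min at room temperature. Kinetic reads: 180 s after compound (agonist phase), then 180 s after an EC80 dopamine challenge.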

Experiment [9] in a line: Validation screen for small molecules that induce genotoxicity in human embryonic kidney (HEK293T) cells expressing luciferase-tagged ELG1 (AID 493106). Note: 0% is about no effect. As to conditions: luminescence; series mostly up to 46.1 µM. Put shortly: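 ELG1-luciferase reporter readout (ONE-Glo, 30 min, room temperature) after 16 hr compound treatment at 37 °C of HEK293T cells at 2,000 per well. Rising luminescence flags genotoxic stress.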

Experiment [10] deals with Thyrotropin-releasing hormone receptor (Homo sapiens) (UniProt P34981). The experiment in a line: qHTS for Small Molecule Agonists and Allosteric Enhancers of Human TRH Receptor: Validation Screen for Agonists (AID 493127;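 active = calcium activation more than 3 SD above the typical response in the agonist read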;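 note: intracellular calcium rise by fluo-8 fluorescence before TRH EC20 addition; 0% is about no effect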). As to conditions: TRH receptor agonist cell assay; at 2 µM; stronger effect = higher value. Put shortly: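 Compound-evoked intracellular calcium release in fluo-8-loaded TRHR cells, read kinetically on FDSS (Ex 480/Em 530, 1 s/cycle) after 23 nL pintool transfer. Agonist phase preceded 10 nM TRH EC20 addition.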
Chain of Thyrotropin-releasing hormone receptor (Homo sapiens) (P34981 whole entry, looked up): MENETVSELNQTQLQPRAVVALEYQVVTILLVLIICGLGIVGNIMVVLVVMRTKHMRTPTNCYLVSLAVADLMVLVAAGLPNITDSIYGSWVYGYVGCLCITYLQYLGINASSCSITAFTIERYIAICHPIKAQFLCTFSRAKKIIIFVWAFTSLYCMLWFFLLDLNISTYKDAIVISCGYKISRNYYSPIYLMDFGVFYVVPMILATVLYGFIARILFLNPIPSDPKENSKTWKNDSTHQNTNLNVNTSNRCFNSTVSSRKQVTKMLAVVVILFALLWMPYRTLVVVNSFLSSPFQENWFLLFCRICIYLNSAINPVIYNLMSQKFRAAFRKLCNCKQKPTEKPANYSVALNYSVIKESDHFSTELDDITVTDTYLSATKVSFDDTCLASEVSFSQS

The nature of experiment [11]: qHTS for Inhibitors of Cell Surface uPA Generation: Validation Assay (AID 493164).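 Note: RAW 264.7 macrophage cells exposed to compound for 18 h; 0% is about no effect.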 Particulars: mouse cells, plasminogen activation; series mostly up to 38.3 µM. Put shortly: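 ATP-Lite luminescence read-out: ATP remains high when uPA activity-dependent LF translocation into the cytoplasm is blocked. RAW 264.7 cells, 18 h compound exposure at 37 C; 7-point titration, 2.45 nM to 38.3 uM final.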

Experiment [12] concerns the target Galactokinase (Homo sapiens) (UniProt P51570). The experiment in a line: qHTS Validation Assay for Inhibitors of Human Galactokinase (GALK) (AID 493189). Note: 0% is about no effect. As to conditions: purified human GALK enzyme activity, qHTS 7-point titration; series mostly up to 57.5 µM. Put shortly:
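5 nM GALK / 100 uM galactose / 35 uM ATP, 20 mM HEPES pH8.0, 5 mM MgCl2, 60 mM NaCl, 1 mM DTT, 0.01% BSA (final). RT 1 h; Kinase-Glo Plus luminescence.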

Experiment [13] is described as follows: Validation screen for small molecules that induce DNA re-replication in SW480 colon adenocarcinoma cells (AID 504364). Note: potency is the fitted concentration of half-maximal effect. Particulars: DNA re-replication phenotype (high-content imaging); series mostly up to 46.1 µM. In short, it runs like this: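 Image-based DNA content read-out: Hoechst stain 40 min, total nuclear fluorescence intensity (ex 405 nm, em 500-530 nm) after 48 h compound exposure of 250 SW480 cells/well at 37 C, 5% CO2, versus DMSO vehicle.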

In experiment [14] the target is Thioredoxin reductase 1, cytoplasmic (Rattus norvegicus) (UniProt O89049). The experiment in a line: qHTS Assay for Inhibitors of Mammalian Selenoprotein Thioredoxin Reductase 1 (TrxR1) (AID 488773). Note: nearly all actives have a fitted effect of over 40% in size. Note: potency is the fitted concentration of half-maximal effect. As to conditions: purified TrxR1 enzyme activity; Potency: inhibition; series mostly up to 57.1 µM. Put shortly:
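Inhibition is scored from the loss of NADPH fluorescence between first and last reads of an 8-min kinetic run. Selenite (400 uM) was the substrate, added after 15 min compound preincubation at room temperature.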

Experiment [15] can be described thus: Nrf2 qHTS screen for inhibitors: Validation (AID 493153; active = well fitted inhibition curve with a large enough effect in the main read-out, with a control signal flat, not every such curve was filed as active). As to conditions: A549 ARE-Fluc reporter, 18-24 h; Potency: luciferase luminescence; viability change: measured here: cytotoxicity max response; luciferase luminescence, at 46.1 µM (top of the series). Put shortly: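 Concentration-response on A549 ARE_Fluc reporter cells exposed 18-24 h at 37 C, 5% CO2. Cytotoxicity read first by CellTiter-Fluor fluorescence (Ex 405/Em 525), then Nrf2 inhibition by BugLite luminescence after 15 min.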

Experiment [16] concerns the target Chromobox protein homolog 1 (Homo sapiens) (UniProt P83916). Briefly: qHTS Validation Assay for Inhibitors of HP1-beta Chromodomain Interactions with Methylated Histone Tails (AID 488953). Note: nearly all actives have a fitted effect of over 50% in size. Note: potency is the fitted concentration of half-maximal effect. Particulars: HP1-beta chromodomain / methylated histone peptide binding assay; series mostly up to 114 µM. Put shortly: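 AlphaScreen proximity signal from streptavidin donor and nickel chelate acceptor beads (final 10 ug/mL) after 30 min dark incubation. Compounds had 30 min at room temperature with preformed complex of 50 nM HP1-beta and 50 nM b-H3(1-18)K9me3 in PBS pH 7.4 with 0.01% Tween-20.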

Experiment [17] has as its target ATPase family AAA domain-containing protein 5 (Homo sapiens) (UniProt Q96QE3). The experiment in a line: Validation screen for small molecules that inhibit ELG1-dependent DNA repair in human embryonic kidney (HEK293T) cells expressing luciferase-tagged ELG1 (AID 493107).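 Note: % is set by controls: 0 for no effect and ±100 for the full control effect; inhibitors lower the ELG1-luciferase luminescence signal; nearly all actives have a fitted effect of over 70% in size.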 As to conditions: HEK293T ELG1-luciferase level, luminescence, 5-fluorouridine co-treatment, 16 h; series mostly up to 46.1 µM. In short, it runs like this:
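Luciferase read-out, ONE-Glo, 30 min at room temperature, follows 16 h co-exposure at 37 C of compound and the DNA-damaging agent 5-fluorouridine. Cells: HEK293T with ELG1-luciferase fusion, 2,000 per well, DMSO as vehicle.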

The target in experiment [18] is ATP-dependent 6-phosphofructokinase (Trypanosoma brucei brucei) (UniProt O15648). The experiment in a line: qHTS Assay to Find Inhibitors of T. brucei phosphofructokinase: hit validation (AID 492961).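 Note: luminescence reports ADP formed as PFK phosphorylates fructose-6-phosphate with ATP; % is set by controls: 0 for no effect and ±100 for the full control effect.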 Particulars: T. brucei PFK, ADP-Glo luminescence; series mostly up to 51.4 µM. Put shortly:
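Reaction: 0.1 M triethanolamine pH 8.0, 5 mM MgCl2, F6P 0.5 mM, ATP 0.1 mM, PFK 1.25 nM, 45 min RT. Read-out: ADP-Glo luminescence. Analysis: concentration-response fits, classed by r2 and efficacy.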

Inconclusive results are not listed. Activity calls are given as the source filed them. Unless noted, calls come from the whole dose curve; as a rule, active = well fitted curve in the direction sought with a large enough effect; inconclusive = small, poorly fitted or top-dose-only effect, or another doubt; inactive = no such curve, though single readings can be large; an effect the other way counts as inactive or inconclusive.

Chain of Methanococcus maripaludis chaperonin (MmCpn) (Q6LX38 1-543): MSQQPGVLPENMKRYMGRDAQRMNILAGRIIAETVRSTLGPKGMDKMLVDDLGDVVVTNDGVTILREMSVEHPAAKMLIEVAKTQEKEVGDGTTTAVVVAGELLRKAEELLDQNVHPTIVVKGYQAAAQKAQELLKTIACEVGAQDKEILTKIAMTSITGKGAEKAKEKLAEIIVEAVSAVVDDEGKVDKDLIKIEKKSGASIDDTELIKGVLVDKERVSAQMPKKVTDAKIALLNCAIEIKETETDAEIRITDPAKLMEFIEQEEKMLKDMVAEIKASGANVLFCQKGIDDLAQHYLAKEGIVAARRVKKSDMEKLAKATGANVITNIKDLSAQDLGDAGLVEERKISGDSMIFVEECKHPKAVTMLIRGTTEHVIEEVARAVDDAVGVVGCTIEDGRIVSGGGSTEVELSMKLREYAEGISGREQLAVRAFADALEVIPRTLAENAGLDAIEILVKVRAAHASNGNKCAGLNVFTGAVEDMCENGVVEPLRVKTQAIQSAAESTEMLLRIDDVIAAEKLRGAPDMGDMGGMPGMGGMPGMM
Chain of Flap endonuclease 1 (Homo sapiens) (P39748 whole entry, looked up): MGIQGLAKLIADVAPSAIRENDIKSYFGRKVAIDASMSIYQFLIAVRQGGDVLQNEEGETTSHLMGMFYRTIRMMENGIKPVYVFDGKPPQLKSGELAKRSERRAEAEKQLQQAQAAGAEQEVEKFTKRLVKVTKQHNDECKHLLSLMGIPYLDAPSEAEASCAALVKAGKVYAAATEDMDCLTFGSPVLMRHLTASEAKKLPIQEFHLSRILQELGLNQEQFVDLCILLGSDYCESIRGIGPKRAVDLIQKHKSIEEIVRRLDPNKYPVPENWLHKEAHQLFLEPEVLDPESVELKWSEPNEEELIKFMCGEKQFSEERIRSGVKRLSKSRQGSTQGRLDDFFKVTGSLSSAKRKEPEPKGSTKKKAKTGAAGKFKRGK
Chain of Transient receptor potential cation channel subfamily V member 1 (Homo sapiens) (Q8NER1 whole entry, looked up): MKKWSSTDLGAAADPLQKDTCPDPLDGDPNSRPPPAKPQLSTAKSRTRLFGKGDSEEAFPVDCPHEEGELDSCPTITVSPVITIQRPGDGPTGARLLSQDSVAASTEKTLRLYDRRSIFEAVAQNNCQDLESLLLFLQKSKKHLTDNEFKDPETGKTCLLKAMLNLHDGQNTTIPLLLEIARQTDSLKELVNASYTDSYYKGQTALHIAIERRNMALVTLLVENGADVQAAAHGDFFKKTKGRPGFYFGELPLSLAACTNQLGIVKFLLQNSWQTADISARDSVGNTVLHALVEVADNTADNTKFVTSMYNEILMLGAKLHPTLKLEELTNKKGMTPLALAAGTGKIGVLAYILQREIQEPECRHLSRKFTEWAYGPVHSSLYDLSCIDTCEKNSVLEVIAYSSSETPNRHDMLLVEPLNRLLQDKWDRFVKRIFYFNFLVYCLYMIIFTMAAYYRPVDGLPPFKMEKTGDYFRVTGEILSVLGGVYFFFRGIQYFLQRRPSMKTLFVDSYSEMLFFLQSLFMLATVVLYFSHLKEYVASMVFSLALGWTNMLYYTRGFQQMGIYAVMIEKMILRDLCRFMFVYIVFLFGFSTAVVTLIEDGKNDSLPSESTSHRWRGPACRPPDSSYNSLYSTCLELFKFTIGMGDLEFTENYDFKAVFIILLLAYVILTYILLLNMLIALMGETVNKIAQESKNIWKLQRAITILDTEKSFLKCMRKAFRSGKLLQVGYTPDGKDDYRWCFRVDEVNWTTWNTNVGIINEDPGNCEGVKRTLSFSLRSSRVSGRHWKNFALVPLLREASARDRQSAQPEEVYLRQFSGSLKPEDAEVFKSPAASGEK
Chain of Galactokinase (Homo sapiens) (P51570 whole entry, looked up): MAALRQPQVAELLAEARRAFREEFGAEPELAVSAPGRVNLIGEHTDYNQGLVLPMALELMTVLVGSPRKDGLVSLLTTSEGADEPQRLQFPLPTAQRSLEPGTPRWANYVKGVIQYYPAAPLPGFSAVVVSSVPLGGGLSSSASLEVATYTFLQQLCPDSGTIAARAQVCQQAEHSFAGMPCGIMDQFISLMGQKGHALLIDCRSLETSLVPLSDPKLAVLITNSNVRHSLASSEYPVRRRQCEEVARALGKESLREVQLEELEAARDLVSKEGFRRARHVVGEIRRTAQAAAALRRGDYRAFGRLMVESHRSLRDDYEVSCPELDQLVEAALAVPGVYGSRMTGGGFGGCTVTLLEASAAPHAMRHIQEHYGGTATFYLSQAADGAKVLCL
Chain of Chromobox protein homolog 1 (Homo sapiens) (P83916 whole entry, looked up): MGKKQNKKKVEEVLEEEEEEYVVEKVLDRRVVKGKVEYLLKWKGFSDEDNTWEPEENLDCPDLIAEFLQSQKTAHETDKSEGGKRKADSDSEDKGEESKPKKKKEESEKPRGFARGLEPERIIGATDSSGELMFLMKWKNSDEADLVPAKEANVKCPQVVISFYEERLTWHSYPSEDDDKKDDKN
Chain of D(1A) dopamine receptor (Homo sapiens) (P21728 whole entry, looked up): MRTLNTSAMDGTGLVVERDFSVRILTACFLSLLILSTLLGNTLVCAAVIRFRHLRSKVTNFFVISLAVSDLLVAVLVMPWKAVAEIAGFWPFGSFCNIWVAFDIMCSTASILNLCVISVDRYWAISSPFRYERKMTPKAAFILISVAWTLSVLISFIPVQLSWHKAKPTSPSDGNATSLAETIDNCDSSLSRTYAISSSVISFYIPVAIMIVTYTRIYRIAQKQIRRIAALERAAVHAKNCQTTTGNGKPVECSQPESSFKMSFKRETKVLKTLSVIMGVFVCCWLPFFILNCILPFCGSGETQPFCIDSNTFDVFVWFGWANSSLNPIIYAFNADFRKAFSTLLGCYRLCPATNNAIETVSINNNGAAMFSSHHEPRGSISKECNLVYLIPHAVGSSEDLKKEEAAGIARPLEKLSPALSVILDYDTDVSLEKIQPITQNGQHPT
Chain of ATPase family AAA domain-containing protein 5 (Homo sapiens) (Q96QE3 whole entry, looked up, the tested form may be a part): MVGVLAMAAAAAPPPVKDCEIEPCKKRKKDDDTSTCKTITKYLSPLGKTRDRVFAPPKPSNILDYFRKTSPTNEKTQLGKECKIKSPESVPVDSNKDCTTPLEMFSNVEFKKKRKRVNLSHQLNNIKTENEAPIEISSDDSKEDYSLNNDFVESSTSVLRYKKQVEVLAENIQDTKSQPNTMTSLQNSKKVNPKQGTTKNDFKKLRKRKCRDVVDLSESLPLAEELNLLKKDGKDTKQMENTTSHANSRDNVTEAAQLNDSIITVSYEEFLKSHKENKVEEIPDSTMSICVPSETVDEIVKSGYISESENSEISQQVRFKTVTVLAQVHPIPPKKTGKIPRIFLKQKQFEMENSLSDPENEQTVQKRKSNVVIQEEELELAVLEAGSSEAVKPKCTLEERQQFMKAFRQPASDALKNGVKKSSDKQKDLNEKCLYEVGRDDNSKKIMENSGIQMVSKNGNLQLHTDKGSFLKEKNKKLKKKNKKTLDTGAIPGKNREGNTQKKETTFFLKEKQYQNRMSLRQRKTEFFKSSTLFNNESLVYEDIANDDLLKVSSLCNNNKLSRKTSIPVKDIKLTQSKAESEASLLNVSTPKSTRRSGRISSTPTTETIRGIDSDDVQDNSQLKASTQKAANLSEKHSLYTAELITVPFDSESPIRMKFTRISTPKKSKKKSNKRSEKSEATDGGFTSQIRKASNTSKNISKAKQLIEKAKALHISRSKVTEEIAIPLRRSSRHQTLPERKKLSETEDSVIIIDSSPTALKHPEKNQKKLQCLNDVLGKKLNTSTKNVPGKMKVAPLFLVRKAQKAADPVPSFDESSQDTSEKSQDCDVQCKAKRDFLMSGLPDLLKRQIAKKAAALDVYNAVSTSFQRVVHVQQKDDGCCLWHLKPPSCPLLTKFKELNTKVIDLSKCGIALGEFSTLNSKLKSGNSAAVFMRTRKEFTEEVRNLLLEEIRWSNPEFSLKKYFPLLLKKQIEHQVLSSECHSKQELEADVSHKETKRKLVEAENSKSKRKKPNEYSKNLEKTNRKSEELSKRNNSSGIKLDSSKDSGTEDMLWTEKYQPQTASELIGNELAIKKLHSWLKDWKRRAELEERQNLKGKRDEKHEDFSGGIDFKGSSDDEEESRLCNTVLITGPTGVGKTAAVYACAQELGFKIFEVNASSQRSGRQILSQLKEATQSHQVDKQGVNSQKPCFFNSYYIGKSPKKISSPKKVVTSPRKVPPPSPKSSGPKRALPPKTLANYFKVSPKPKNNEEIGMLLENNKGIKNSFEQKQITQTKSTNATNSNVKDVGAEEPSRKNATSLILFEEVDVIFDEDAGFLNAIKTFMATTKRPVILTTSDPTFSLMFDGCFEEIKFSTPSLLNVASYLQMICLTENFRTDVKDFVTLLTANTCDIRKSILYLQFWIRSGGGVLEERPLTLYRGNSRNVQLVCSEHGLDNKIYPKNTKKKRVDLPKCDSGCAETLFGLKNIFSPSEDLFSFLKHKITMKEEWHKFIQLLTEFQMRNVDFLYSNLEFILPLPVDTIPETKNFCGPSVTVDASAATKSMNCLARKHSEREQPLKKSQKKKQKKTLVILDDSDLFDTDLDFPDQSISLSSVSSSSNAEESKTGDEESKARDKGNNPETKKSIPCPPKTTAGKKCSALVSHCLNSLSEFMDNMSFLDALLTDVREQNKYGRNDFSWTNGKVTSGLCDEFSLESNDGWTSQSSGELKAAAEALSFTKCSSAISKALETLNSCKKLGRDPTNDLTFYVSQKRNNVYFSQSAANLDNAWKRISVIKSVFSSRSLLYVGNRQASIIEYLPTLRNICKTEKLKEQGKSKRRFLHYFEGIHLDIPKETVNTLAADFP

Consider `COc1ccccc1N1CCN(CCCCNS(=O)(=O)c2cccc3c(N(C)C)cccc23)CC1`, for which the Potency entry in experiment [1], in [2], in experiment [6], in experiment [7], in experiment [9] and in experiment [12] was “inactive” in each case. The call in experiment [3], in [4], in experiment [5] and in [11] was inactive. Besides, the results for the Potency in experiment [8] and in experiment [13] were 2 µM (active) and 14.6 µM (active), respectively. Moreover, in [10], the activation was -3.25% (inactive).
With `Brc1c(Br)c(Br)c2n[nH]nc2c1Br`, the Potency entry in [14], in [6], in experiment [8] and in experiment [13] was “inactive” each time. In addition, the compound was classed as inactive in [3], in experiment [4], in experiment [5] and in [11]. Besides, the activation in experiment [10] was 0.938% (inactive).
Take `CN1CCc2cccc3c2C1Cc1ccc(O)c(O)c1-3` (stereo not drawn): the Potency in experiment [14] was 9.47 µM (active); in experiment [2], 20 µM (active). Besides, the result in experiment [4], in experiment [5] and in experiment [11] was inactive. Further, the Potency result in experiment [6], in experiment [7], in experiment [9], in experiment [15] and in experiment [12] was “inactive” each time. The activation in experiment [10] was 0.125% (inactive). Besides, the viability change in experiment [15] was determined as 0.0644%.
Turning to `NCCCCCCCCCCN`, the Potency result in experiment [1], in [2], in experiment [16], in [6], in [7] and in [8] was “inactive” throughout. Further, the Potency entry in experiment [9], in [17], in experiment [15], in [12] and in experiment [13] was “inactive” in each case. Moreover, the compound was called inactive in experiment [3], in experiment [4], in [5] and in experiment [11]. Further, the activation in [10] was 0.938% (inactive). Besides, the viability change in [15] was -2.16%.
As to `C=C/C(C)=C/[C@@]1(C)SC(=O)C(C)=C1O`, the Potency in [2] is 50.1 µM (active). The result in [4] and in experiment [5] was inactive. In addition, the activation in experiment [10] was 0.875% (inactive). Further, in experiment [13], the Potency result is “inactive”.
`N.N.O=C(O)C1(C(=O)O)CCC1.[Pt]`: the Potency in [2] was 31.6 µM (active). For the same compound, the outcome in [4] and in experiment [5] was inactive. The activation in [10] was -0.5% (inactive). The Potency entry in [12] and in experiment [13] was “inactive” each time.
Take `CCc1c(C(=O)NCCc2ccc(N3CCCCC3)cc2)[nH]c2ccc(Cl)cc12`: the Potency result in experiment [1], in experiment [2], in [6], in experiment [8], in experiment [9] and in [17] was “inactive” in each case. The Potency entry in [15] was “inactive”. Further, the Potency in experiment [16] is 20 µM (active). In addition, the viability change in [15] is -7.76%. Further, the compound was classed as inactive in experiment [11].
Consider `O=c1[nH]c2ccccc2n1CCCN1CCN(C(c2ccccc2)c2ccccc2)CC1`, for which the result in [4], in [5] and in [18] was inactive. Moreover, the Potency result in experiment [12] and in [13] was “inactive” in each case.
With `CN[C@H](CC(C)C)C(=O)N[C@H]1C(=O)N[C@@H](CC(N)=O)C(=O)N[C@H]2C(=O)N[C@H]3C(=O)N[C@H](C(=O)N[C@H](C(=O)O)c4cc(O)cc(O)c4-c4cc3ccc4O)[C@H](O)c3ccc(c(Cl)c3)Oc3cc2cc(c3O[C@@H]2O[C@H](CO)[C@@H](O)[C@H](O)[C@H]2O[C@H]2C[C@](C)(N)[C@H](O)[C@H](C)O2)Oc2ccc(cc2Cl)[C@H]1O`, the Potency result in [2] and in [13] was “inactive” in each case. In addition, the result in experiment [4] and in experiment [5] was inactive. The activation in [10] is -0.312% (inactive).
Take `CN1C2CC(OC(=O)[C@H](CO)c3ccccc3)CC1C1OC12` (stereo partly drawn): the Potency entry in [14], in experiment [16], in experiment [6], in experiment [7], in [8] and in experiment [9] was “inactive” each time. Moreover, the Potency result in experiment [17] and in experiment [15] was “inactive” each time. For the same compound, the result in experiment [3] and in [11] was inactive. Moreover, the viability change in experiment [15] was -8.53%.
